Source: PubChem BioAssay (Broad Institute)
Compounds with a hit are over-represented: about 2.7% of the library has one in this group of screens.
Env fusion inh = inhibitors of HIV Env-mediated cell fusion | HeLa-JRFL Env/CEM21 cell fusion, luciferase | inhibition, % at 12.3 µM | hit rate 1.1% among 360,000;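 active means mean replicate inhibition score of at least 50 and every replicate individually at or above 50; inconclusive means only one of the two criteria met; inactive means mean below 50 and not all replicates reaching 50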
Wnt bcat act = activates Wnt/beta-catenin signaling in a reporter cell assay; activator, plate reader; activation, % at 9.35 µM; hit rate 1.2% among 300,000; AID 743398; in the data active means activation above about 30%, passing the limit was not always enough; inconclusive means no clear call, values can overlap the other calls
MITF TRPM1 HTS = increases MITF-driven TRPM1 promoter luciferase signal. SK-MEL-5 TRPM1-promoter luciferase, 24 h; % of positive control, neutral wells = 0. activation, % at 12.5 µM. hit rate 0.75% among 300,000. AID 588334;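 active means mean activation of at least 80% with every replicate also reaching 80%; inconclusive means mean reaches 80% but some replicate falls short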
F508del corr = correctors of CFTR F508del function in bronchial epithelial cells | CFBE cells, YFP halide quenching; stimulated with forskolin plus potentiator P3; % fluorescence drop versus neutral controls | activity (quench increase), % at 7.58 µM | hit rate 0.36% among 350,000;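 active means mean added fluorescence quench of at least 8% versus neutral control, with both replicates also reaching 8%; inconclusive means only one of the mean or replicate conditions met; inactive means mean below 8% and not both replicates reaching 8%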;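 further: cells transiently co-express mutant CFTR-F508del with the halide-sensitive YFP; corrector assay measuring rescue of mutant channel to the surface after 24 h compound exposure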
GSIS activator = primary screen for activators of insulin secretion dependent on glucose, INS-1E cells, GLuc reporter luminescence; INS-1E GLuc reporter insulin secretion, 2-3 h; activation, % at 16.6 µM; hit rate 0.61% among 370,000; AID 743287;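 active means lowest replicate activation of at least 40%, so every replicate reaches that level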
Each line names hits and unclear results; the compound was inactive in the other large screens; ! = not active in a repeat.

Cc1ccc2nc(-c3ccc(NC(=S)NC(=O)C(C)C)cc3)sc2c1	MITF TRPM1 HTS 96.4 (no result: Env fusion inh)
CC(=O)c1ccc(-c2ccccc2C2=CC(=O)CC(C)(C)C2=O)cc1	none (no result: MITF TRPM1 HTS)
C[C@H](CO)N1C[C@H](C)[C@@H](CN(C)S(=O)(=O)c2ccc(Cl)cc2)Oc2c(NS(C)(=O)=O)cccc2C1=O	none (no result: Env fusion inh, Wnt bcat act, MITF TRPM1 HTS)
Cc1nn(C)c(C)c1CN(C)S(=O)(=O)c1ccc2ccccc2c1	Env fusion inh 71.7 (no result: F508del corr, GSIS activator)
COc1ccc(NC(=O)C2Cc3c(-c4ccccc4Oc4ccccc4)ccnc3O2)cc1OC (stereo not drawn)	Env fusion inh 67.4 (no result: MITF TRPM1 HTS, GSIS activator)
COc1ccc2cc(C(=O)N(C)CC(=O)Nc3ccccc3Br)ccc2c1	Wnt bcat act 42.4 (no result: Env fusion inh, GSIS activator)
O=C(c1coc2ccc(O)c(CN3CCOCC3)c12)C1CC1	none (no result: Wnt bcat act, F508del corr, GSIS activator)
COc1ccc(NC(=O)N(C)C[C@@H]2OCCCC[C@@H](C)Oc3ccc(NS(C)(=O)=O)cc3C(=O)N([C@H](C)CO)C[C@H]2C)cc1	none (no result: Wnt bcat act, MITF TRPM1 HTS)
N/C(=N\OC(=O)c1ccco1)c1ccc(Cl)cc1	Wnt bcat act 64.6
COc1ccc(CN(C)C[C@@H]2Oc3c(NC(=O)c4cnccn4)cccc3C(=O)N([C@H](C)CO)C[C@H]2C)cc1	none (no result: Env fusion inh, Wnt bcat act, MITF TRPM1 HTS)
CSc1nnc2c3cc(C)ccc3n(Cc3ccccc3)c2n1	GSIS activator 140.5 (no result: Env fusion inh, Wnt bcat act, F508del corr)
O=C(C[C@H]1CC[C@H](NC(=O)c2cnccn2)[C@H](CO)O1)NCc1ccccc1F	none (no result: Wnt bcat act, MITF TRPM1 HTS)
C[C@H]1CN([C@@H](C)CO)C(=O)CCCn2cc(nn2)CO[C@H]1CN(C)C(=O)Nc1ccccc1F	none (no result: Wnt bcat act, MITF TRPM1 HTS)
C[C@@H]1CN([C@H](C)CO)C(=O)c2cc(NC(=O)CCC(F)(F)F)ccc2O[C@@H](C)CCCCO[C@@H]1CN(C)CC1CCCCC1	none (no result: Wnt bcat act, MITF TRPM1 HTS)
O=C(COC(=O)CNC(=O)c1ccccc1F)Nc1ccc2c(c1)OCCO2	none (no result: Env fusion inh)
CCOC(=O)c1c(CSCc2ccccc2)oc2ccc(O)c(CN(C)C)c12	Env fusion inh 57.6
COCCNC(=O)C1CC(c2ccc([N+](=O)[O-])cc2)=NO1 (stereo not drawn)	none
Cc1ccc2nc(-c3ccc(NS(=O)(=O)c4ccccc4)cc3)sc2c1	none
Cc1ccccc1OCC(=O)N/N=C/c1ccc([N+](=O)[O-])o1	none
c1ccc(-c2ccc(-c3nc(-c4cccnc4)no3)cc2)cc1	Wnt bcat act inconclusive (no result: F508del corr, GSIS activator)
COC(=O)C1=C(C)N(Cc2ccc(Cl)cc2)C(=S)NC1c1ccc(Cl)cc1 (stereo not drawn)	Env fusion inh 60.6 (no result: MITF TRPM1 HTS)
Cc1ccc(C(=O)NC(=S)Nc2ccc(-c3cc4ccccc4oc3=O)cc2)c(C)c1	none (no result: Env fusion inh, F508del corr, GSIS activator)
C[C@H](CO)N1C[C@H](C)[C@@H](CN(C)C(=O)C2CCCCC2)Oc2ncc(C#CC3CCCCC3)cc2C1=O	none (no result: Env fusion inh, Wnt bcat act, MITF TRPM1 HTS, F508del corr)
Cc1cc(C(=O)NNC(=O)c2ccc(Cl)c(S(N)(=O)=O)c2)c(C)o1	F508del corr 8.7
COc1ccc(S(=O)(=O)N(C)C[C@@H]2Oc3ccc(NC(=O)CCCN(C)C)cc3C(=O)N([C@@H](C)CO)C[C@@H]2C)cc1	none (no result: Env fusion inh, Wnt bcat act, MITF TRPM1 HTS)
C[C@@H]1CN([C@H](C)CO)C(=O)c2cc(NS(C)(=O)=O)ccc2O[C@H]1CN(C)Cc1ccc2c(c1)OCO2	none (no result: Wnt bcat act, MITF TRPM1 HTS)
CC1CCC(C(C)C)C(OCC(O)CNC(C)c2ccccc2)C1 (stereo not drawn)	GSIS activator 199
Cc1noc(C)c1NC(=O)Nc1ccc2c(c1)C(=O)N([C@H](C)CO)C[C@@H](C)[C@@H](CN(C)Cc1ccc(Cl)c(Cl)c1)O2	none (no result: Wnt bcat act, MITF TRPM1 HTS)
CC1C/C(=C/c2cccn2C)C(=O)/C(=C/c2cccn2C)C1 (stereo not drawn)	none (no result: F508del corr)
CCCC(=O)NC(c1cccs1)c1cc(Cl)c2cccnc2c1O (stereo not drawn)	Env fusion inh 74
CC(C)CC[n+]1ccccc1/C=C/c1ccc(N(C)C)cc1	Env fusion inh 60.6
CC(=O)N1C[C@@H]2C(c3ccc(Br)cc3)[C@H](C1)N2C(=O)NC(C)C (stereo partly drawn)	none (no result: Env fusion inh, Wnt bcat act, MITF TRPM1 HTS, F508del corr)
C[C@@H]1CCCCO[C@H](CN(C)Cc2ccccc2)[C@@H](C)CN([C@H](C)CO)C(=O)c2cc(NC(=O)Nc3ccc(F)cc3)ccc2O1	none (no result: Wnt bcat act, MITF TRPM1 HTS)
CC1(C)CC(=O)c2c(O)cc(OCc3ccc(Br)cc3)cc2O1	MITF TRPM1 HTS 87 (no result: Env fusion inh)
COc1cccc(Nc2nc(-c3sc(NC(=O)c4ccccc4)nc3C)cs2)c1	F508del corr 9.1
CN(C)CC1CCC/C(=C\c2ccc(OC(=O)c3ccc(Cl)cc3)cc2)C1=O (stereo not drawn)	Env fusion inh 59.7 (no result: GSIS activator)
O=C(O)C1C2CCCCC2=C2CCCCC2C1C(=O)O (stereo not drawn)	Wnt bcat act 90.4 (no result: F508del corr, GSIS activator)
CN1CCc2ccccc2Cc2[nH]c3ccccc3c2CC1	Env fusion inh 70.9 (no result: GSIS activator)
O=C(Nc1ccc2c(c1)OCCO2)c1cccc(C(=O)Nc2ccc3c(c2)OCCO3)c1	none
COc1ccc(Cl)cc1C(=O)Nc1cccc(-c2ccc3nncn3n2)c1	GSIS activator 43.0
O=C(C[C@H]1CC[C@H](NC(=O)CN2CCOCC2)[C@H](CO)O1)NC1CCCCC1	none (no result: Wnt bcat act, MITF TRPM1 HTS)
Cn1cnnc1SCC(=O)Nc1ccc(S(=O)(=O)N2CCCC2)cc1	none (no result: Env fusion inh)
COc1ccc(/C=C2\CCCC3C2=NN(C(=O)c2scnc2C)C3c2ccc(OC)c(OC)c2)cc1OC (stereo not drawn)	Env fusion inh 65.6 (no result: Wnt bcat act, F508del corr, GSIS activator)
Cc1cc(=O)oc2cc(NC(=O)c3cccc(S(C)(=O)=O)c3)ccc12	MITF TRPM1 HTS 92.5
CCOc1ccc(/C=C/C(=O)c2ccccc2)cc1OC	Wnt bcat act 76.2 (no result: F508del corr)
O=C(COc1ccc(F)cc1)Nc1ccc2c(c1)OCCO2	Wnt bcat act 37.9
COc1ccc(CN(C)C[C@H]2Oc3c(NC(=O)c4cnccn4)cccc3C(=O)N([C@@H](C)CO)C[C@@H]2C)cc1	none (no result: Env fusion inh, Wnt bcat act, MITF TRPM1 HTS)
C[C@H](CO)N1C[C@H](C)[C@H](CN(C)C(=O)C2CCCCC2)Oc2ncc(-c3ccncc3)cc2C1=O	none (no result: Wnt bcat act, MITF TRPM1 HTS)
CN(c1ncnc(N)c1[N+](=O)[O-])C1CCCCC1	GSIS activator 41
CN(c1ccccc1)c1nc(N)c(C#N)c(CC#N)c1C#N	GSIS activator 66.2 (no result: F508del corr)
O=C(NNC(=O)c1cc2cc3ccccc3nc2s1)c1cccc(C(F)(F)F)c1	GSIS activator 75 (no result: Env fusion inh, Wnt bcat act, F508del corr)
Cc1cccc(Nc2nc(N)nc(-c3oc4ccccc4c3C)n2)c1	F508del corr 12 (no result: MITF TRPM1 HTS)
COc1cccc(-c2sc3ccc(OC)cc3c2-c2ccc(OCCN(C)C)cc2)c1	GSIS activator 132
CC(C)NC(=O)N(C)C[C@@H]1Oc2ccc(NS(C)(=O)=O)cc2C(=O)N(C)C[C@@H]1C	none (no result: Env fusion inh, Wnt bcat act, MITF TRPM1 HTS, F508del corr)
COc1cc(CN2CCc3ccccc3C2)ccc1O	GSIS activator 77.3
Cc1cc(=O)oc2cc(NC(=O)c3ccc(OC(F)F)cc3)ccc12	MITF TRPM1 HTS 86.1
Cc1ccc(S(=O)(=O)N[C@@H]2CC[C@@H](CC(=O)NCCCN(C)C)O[C@H]2CO)cc1	none (no result: Env fusion inh, Wnt bcat act, MITF TRPM1 HTS)
CCOc1ccc(C(=O)c2cc([N+](=O)[O-])ccc2N2CCOCC2)cc1	none (no result: F508del corr)
O=S(=O)(c1ccc(NC(=S)NCc2cccnc2)cc1)N1CCCCC1	Wnt bcat act 47 (no result: MITF TRPM1 HTS)
